18 molecules from PubChem BioAssay (Tox21) can be followed below.

A number with no mark means an inactive call. Results filed as inconclusive are left out. Active and inactive are the calls of the source. Calls come from the whole dose curve; as a rule, active = well fitted curve in the direction sought with a large enough effect in the repeat runs; inconclusive = weak or mixed curves; inactive = no such curve, though single readings can be large; an effect the other way counts as inactive or inconclusive.

Assay [1] is described as follows: Caspase-3/7 induction in HepG2 cells by small molecules, qHTS assay (AID 1346978). Note: nearly all actives have a fitted effect of over 15% in size. The method in brief: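 Wild-type HepG2 cells, 2,000/well, settled 5 hr at 37 C and 5% CO2, then compound-treated for 17 hr; caspase-3/7 activity read by luminescent Caspase-Glo 3/7 after 30 min at room temperature.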
A short description of assay [2]: Caspase-3/7 induction in CHO-K1 cells by small molecules, qHTS cell viability counter screen (AID 1346979). Note: nearly all actives have a fitted effect of over 35% in size. Note: potency is the fitted concentration of half-maximal effect. The gist of the method:
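Wild-type CHO-K1 cells (1,500/well) treated with compound after 5 h plating; after 16 h at 37C, viability read as CellTiter-Fluor fluorescence following 1 h reagent incubation, in the same wells as the caspase read.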

Assay [3] can be described thus: Caspase-3/7 induction in CHO-K1 cells by small molecules, qHTS assay (AID 1346980). Note: nearly all actives have a fitted effect of over 15% in size. The method in brief:
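Wild-type CHO-K1 cells exposed to compounds for 17hr at 37 C, 5% CO2. Caspase-3/7 activity then measured by Caspase-Glo 3/7 luminescence after 30min at room temperature.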

Assay [4] can be described thus: Caspase-3/7 induction in HepG2 cells by small molecules, qHTS cell viability counter screen (AID 1346981). Note: series mostly up to about 92 µM; nearly all actives have a fitted effect of over 30% in size. The gist of the method:
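CellTiter-Fluor fluorescence measured viability in the same wells used for Caspase-Glo 3/7. HepG2 (wild type) at 2,000 cells/well were pre-incubated 5 hr, dosed, and given reagent at 16 hr, with 1 hr further at 37C.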

Assay [5] deals with Nuclear receptor subfamily 1 group I member 2 (Homo sapiens) (UniProt O75469). In words: Human pregnane X receptor (PXR) small molecule agonists, qHTS assay (AID 1346982). Note: nearly all actives have a fitted effect of over 35% in size. Note: potency is the fitted concentration of half-maximal effect. The gist of the method: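 Agonist mode: luminescence from ONE-Glo after 24 h compound exposure at 37C in HepG2 cells carrying hPXR-responsive CYP3A4 luciferase, plated in charcoal-stripped serum medium 5 h beforehand.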

Assay [6] has as its target Cytochrome P450 2C9 (Homo sapiens) (UniProt P11712). The assay can be described thus: Cytochrome P450 Family 2 Subfamily C Member 9 (CYP2C9) small molecule antagonists: luciferase reporter qHTS assay (AID 1671198). For activity change, negative = inhibition: series mostly up to about 120 µM. Note: nearly all actives have a fitted effect of over 50% in size. Note: potency is the fitted concentration of half-maximal effect. The method in brief: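 P450-Glo proluciferin substrate with CYP2C9 enzyme; 10 min RT preincubation, then NADPH regeneration 1 h at 37C; luciferin detection reagent 20 min RT, luminescence in relative luminescence units.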

Assay [7] addresses Cytochrome P450 1A2 (Homo sapiens) (UniProt P05177). The assay can be described thus: Cytochrome P450 Family 1 Subfamily A Member 2 (CYP1A2) small molecule antagonists: luciferase reporter qHTS assay (AID 1671199). For activity change, negative = inhibition: series mostly up to about 120 µM. Note: nearly all actives have a fitted effect of over 50% in size. Note: potency is the fitted concentration of half-maximal effect. The gist of the method: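 Luminescence from luciferin formed by CYP1A2 from a proluciferin substrate, read 20 min after detection reagent. Compound was pre-incubated 10 min with enzyme-substrate, and reaction started with NADPH regeneration solution for 1 h at room temperature; furafylline control.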

Assay [8] deals with Voltage-gated inwardly rectifying potassium channel KCNH2 (Homo sapiens) (UniProt Q12809). The assay can be described thus: Human Ether-a-go-go-Related Gene (hERG) channel small molecule antagonists: fluorescence cell-based qHTS assay (AID 1671200).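 Note: hERG-expressing U2OS cells given a thallium stimulus after FluxOR II dye loading; series mostly up to about 77 µM; nearly all actives have a fitted effect of over 50% in size.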 The gist of the method:
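hERG-U2OS cells plated overnight at 37 C, loaded with FluxOR II dye 1 h at RT in dark; after 10 min, thallium stimulus added. Fluorescence (480/540 nm) read kinetically for 2 min at 1 s intervals.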

The target of assay [9] is Cytochrome P450 3A4 (Homo sapiens) (UniProt P08684). In words: Cytochrome P450 Family 3 Subfamily A Member 4 (CYP3A4) small molecule antagonists: luciferase reporter qHTS assay (AID 1671201). For activity change, negative = inhibition: series mostly up to about 120 µM. Note: nearly all actives have a fitted effect of over 50% in size. Note: potency is the fitted concentration of half-maximal effect. The method in brief: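 P450-Glo CYP3A4 luminescent assay: compounds preincubated 10 min at room temperature with enzyme and proluciferin substrate, NADPH regeneration added, 1 h room-temperature reaction, stopped with luciferin detection reagent; luminescence read after 20 min. Ketoconazole positive control.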

Assay [10] deals with Cytochrome P450 2D6 (Homo sapiens) (UniProt P10635). In words: Cytochrome P450 Family 2 Subfamily D Member 6 (CYP2D6) small molecule antagonists: luciferase reporter qHTS assay (AID 1671196). For activity change, negative = inhibition: series mostly up to about 120 µM. Note: nearly all actives have a fitted effect of over 50% in size. Note: potency is the fitted concentration of half-maximal effect. The gist of the method: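 CYP2D6 activity was followed as luminescence from its luciferin product after a 1 h NADPH-driven reaction at room temperature. Enzyme-substrate mix and compound were pre-incubated for 10 min, and the signal was read 20 min after adding detection reagent.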

The target of assay [11] is Cytochrome P450 2C19 (Homo sapiens) (UniProt P33261). In words: Cytochrome P450 Family 2 Subfamily C Member 19 (CYP2C19) small molecule antagonists: luciferase reporter qHTS assay (AID 1671197). For activity change, negative = inhibition: series mostly up to about 120 µM. Note: nearly all actives have a fitted effect of over 65% in size. Note: potency is the fitted concentration of half-maximal effect. The method in brief: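 First, compounds are pinned into enzyme-substrate mix and held 10 min at room temperature. Second, NADPH regeneration solution is added and plates incubate 1 h at 37C. Third, detection reagent is added and luminescence read after 20 min.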

The target of assay [12] is Nuclear receptor subfamily 1 group I member 2 (Rattus norvegicus) (UniProt Q9R1A7). In words: Rat pregnane X receptor (rPXR) activation by small molecules, qHTS assay (AID 1346983). Note: nearly all actives have a fitted effect of over 20% in size. The note with it: rPXR luciferase reporter cells, One-Glo luminescence, 24 h; max activation: stronger effect = higher value. The gist of the method:
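Cell-based rPXR activation assay: rPXR cells, 2,000 per well, rested 5hr at 37 C, then exposed to compounds in DMSO for 24 hr at 37 C. Luciferase activity read by One-Glo luminescence after 30 min at room temperature.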
% is set by controls: 0 for no effect and ±100 for the full control effect.

Chain of Cytochrome P450 2C9 (Homo sapiens) (P11712 whole entry, looked up): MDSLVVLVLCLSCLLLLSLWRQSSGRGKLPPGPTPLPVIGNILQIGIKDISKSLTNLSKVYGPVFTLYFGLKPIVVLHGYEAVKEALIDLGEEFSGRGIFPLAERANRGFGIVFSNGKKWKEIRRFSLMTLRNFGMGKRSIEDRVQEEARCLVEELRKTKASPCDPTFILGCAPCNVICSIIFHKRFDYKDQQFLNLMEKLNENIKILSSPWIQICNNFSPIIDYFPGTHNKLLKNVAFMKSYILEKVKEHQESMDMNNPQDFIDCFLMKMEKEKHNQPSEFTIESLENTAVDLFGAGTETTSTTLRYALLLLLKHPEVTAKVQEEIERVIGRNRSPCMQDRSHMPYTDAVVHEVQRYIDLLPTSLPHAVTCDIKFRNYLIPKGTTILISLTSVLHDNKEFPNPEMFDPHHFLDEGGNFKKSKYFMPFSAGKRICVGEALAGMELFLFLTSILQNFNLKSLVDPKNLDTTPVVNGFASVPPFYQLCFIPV
Chain of Cytochrome P450 1A2 (Homo sapiens) (P05177 whole entry, looked up): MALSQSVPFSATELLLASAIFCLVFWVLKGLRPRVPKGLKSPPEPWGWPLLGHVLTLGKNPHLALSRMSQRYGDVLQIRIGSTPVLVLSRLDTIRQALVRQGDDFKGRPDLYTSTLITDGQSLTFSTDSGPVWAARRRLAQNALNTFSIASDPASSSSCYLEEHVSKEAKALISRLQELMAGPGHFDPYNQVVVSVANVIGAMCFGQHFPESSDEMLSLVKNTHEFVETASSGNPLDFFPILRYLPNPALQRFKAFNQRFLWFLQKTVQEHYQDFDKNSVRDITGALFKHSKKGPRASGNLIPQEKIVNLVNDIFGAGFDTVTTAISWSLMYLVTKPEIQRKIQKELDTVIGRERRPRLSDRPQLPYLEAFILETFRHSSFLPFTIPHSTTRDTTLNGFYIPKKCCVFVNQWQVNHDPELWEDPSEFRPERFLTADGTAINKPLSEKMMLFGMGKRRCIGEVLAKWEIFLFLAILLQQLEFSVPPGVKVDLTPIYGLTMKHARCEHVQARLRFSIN
Chain of Nuclear receptor subfamily 1 group I member 2 (Homo sapiens) (O75469 whole entry, looked up): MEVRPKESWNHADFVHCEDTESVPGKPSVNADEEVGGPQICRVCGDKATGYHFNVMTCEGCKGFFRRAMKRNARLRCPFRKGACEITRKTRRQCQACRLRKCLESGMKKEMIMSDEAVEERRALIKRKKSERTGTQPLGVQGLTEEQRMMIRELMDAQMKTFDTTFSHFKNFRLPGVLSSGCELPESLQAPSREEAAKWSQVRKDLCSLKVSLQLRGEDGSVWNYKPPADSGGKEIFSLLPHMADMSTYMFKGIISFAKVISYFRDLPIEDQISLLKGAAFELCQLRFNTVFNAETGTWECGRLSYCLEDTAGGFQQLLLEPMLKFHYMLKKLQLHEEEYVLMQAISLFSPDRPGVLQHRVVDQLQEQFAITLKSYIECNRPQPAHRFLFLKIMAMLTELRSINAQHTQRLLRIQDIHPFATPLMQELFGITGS
Chain of Voltage-gated inwardly rectifying potassium channel KCNH2 (Homo sapiens) (Q12809 whole entry, looked up): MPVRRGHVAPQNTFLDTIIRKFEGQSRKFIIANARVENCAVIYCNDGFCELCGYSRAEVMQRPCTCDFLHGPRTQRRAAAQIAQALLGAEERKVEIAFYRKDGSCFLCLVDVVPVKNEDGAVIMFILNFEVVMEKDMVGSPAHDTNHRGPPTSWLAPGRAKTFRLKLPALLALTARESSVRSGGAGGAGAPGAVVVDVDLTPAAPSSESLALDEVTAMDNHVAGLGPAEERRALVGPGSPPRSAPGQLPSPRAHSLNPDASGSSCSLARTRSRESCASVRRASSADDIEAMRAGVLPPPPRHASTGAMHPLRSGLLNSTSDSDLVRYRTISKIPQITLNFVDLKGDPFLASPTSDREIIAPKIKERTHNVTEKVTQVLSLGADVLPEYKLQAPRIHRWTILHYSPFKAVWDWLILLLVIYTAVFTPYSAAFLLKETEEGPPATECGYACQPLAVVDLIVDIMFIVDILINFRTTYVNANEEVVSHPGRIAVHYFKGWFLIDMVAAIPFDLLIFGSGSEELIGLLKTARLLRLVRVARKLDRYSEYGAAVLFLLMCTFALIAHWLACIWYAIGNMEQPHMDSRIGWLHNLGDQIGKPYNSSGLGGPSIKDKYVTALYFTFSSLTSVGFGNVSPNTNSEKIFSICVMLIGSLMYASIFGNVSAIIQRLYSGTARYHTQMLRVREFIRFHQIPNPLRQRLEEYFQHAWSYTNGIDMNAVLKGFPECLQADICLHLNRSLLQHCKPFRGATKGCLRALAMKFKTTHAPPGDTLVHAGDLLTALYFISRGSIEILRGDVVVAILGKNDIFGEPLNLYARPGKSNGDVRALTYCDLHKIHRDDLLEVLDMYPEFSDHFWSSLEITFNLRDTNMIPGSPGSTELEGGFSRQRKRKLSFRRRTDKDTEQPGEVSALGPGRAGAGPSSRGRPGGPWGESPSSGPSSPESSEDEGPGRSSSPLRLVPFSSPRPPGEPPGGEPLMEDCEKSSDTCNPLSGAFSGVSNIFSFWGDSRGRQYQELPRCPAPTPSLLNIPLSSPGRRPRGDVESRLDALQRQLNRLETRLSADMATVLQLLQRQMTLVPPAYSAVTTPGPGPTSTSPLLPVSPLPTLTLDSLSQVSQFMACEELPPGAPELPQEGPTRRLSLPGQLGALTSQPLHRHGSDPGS
Chain of Cytochrome P450 3A4 (Homo sapiens) (P08684 whole entry, looked up): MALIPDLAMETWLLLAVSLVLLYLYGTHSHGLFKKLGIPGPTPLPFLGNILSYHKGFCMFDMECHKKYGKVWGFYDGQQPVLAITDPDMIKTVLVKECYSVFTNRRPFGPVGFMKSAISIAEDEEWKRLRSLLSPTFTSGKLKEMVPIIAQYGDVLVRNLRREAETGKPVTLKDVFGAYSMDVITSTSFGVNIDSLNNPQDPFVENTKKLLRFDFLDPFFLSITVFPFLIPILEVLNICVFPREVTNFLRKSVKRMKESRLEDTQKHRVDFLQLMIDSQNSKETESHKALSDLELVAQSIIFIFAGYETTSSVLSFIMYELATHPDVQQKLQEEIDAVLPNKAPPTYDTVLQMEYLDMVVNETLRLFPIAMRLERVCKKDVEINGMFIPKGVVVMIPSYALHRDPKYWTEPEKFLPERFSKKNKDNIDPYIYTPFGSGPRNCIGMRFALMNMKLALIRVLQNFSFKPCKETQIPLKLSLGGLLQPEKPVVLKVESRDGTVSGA
Chain of Cytochrome P450 2D6 (Homo sapiens) (P10635 whole entry, looked up): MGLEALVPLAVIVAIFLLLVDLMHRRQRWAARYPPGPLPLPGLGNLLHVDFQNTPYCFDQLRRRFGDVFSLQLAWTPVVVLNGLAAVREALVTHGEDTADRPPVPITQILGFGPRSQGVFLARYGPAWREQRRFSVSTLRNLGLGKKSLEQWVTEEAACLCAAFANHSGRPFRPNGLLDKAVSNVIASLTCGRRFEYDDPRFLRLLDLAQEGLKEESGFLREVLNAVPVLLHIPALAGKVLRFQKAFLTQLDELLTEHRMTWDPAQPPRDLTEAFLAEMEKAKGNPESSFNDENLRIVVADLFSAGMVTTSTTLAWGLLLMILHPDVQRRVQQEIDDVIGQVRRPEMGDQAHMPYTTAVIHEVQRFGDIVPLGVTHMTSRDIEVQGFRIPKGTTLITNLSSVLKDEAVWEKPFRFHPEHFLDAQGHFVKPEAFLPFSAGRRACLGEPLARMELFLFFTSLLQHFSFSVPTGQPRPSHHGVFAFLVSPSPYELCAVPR
Chain of Cytochrome P450 2C19 (Homo sapiens) (P33261 whole entry, looked up): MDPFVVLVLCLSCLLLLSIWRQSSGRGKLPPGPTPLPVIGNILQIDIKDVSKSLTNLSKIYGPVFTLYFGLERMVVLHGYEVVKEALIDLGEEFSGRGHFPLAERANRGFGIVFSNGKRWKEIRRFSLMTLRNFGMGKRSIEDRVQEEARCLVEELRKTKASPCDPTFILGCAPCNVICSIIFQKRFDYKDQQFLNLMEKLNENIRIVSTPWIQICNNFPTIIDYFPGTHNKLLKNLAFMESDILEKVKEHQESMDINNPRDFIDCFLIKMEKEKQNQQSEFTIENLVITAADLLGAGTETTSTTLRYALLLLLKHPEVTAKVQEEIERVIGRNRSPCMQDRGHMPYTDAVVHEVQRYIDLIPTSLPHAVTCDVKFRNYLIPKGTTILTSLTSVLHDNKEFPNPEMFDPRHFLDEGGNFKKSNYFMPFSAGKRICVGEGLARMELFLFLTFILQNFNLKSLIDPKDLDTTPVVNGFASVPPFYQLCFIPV
Chain of Nuclear receptor subfamily 1 group I member 2 (Rattus norvegicus) (Q9R1A7 whole entry, looked up): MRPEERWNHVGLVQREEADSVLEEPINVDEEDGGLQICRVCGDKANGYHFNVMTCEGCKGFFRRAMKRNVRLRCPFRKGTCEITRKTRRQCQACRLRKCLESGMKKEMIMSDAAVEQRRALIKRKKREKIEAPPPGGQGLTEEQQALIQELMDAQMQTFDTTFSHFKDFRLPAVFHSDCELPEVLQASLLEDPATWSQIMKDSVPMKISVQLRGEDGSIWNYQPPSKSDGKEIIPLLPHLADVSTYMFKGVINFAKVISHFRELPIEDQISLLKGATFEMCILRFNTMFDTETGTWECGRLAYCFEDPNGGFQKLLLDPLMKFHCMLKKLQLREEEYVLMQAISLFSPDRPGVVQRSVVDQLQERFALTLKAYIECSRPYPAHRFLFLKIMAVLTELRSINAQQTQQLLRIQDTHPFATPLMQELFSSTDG

Turning to `OCCN1CN(CCO)CN(CCO)C1`, the Potency result in [1], in assay [2], in assay [3], in assay [4], in assay [5] and in assay [6] was “inactive” throughout. Besides, the Potency result in assay [7], in [8] and in assay [9] was “inactive” throughout.

Consider `OCCCCl`, for which the Potency result in [1], in [2], in assay [3], in [4], in [10] and in [11] was “inactive” each time. Besides, the Potency entry in assay [6], in assay [7], in [8] and in [9] was “inactive” each time.

For the molecule `C=CC/C=C/C/C=C/C/C=C/C`, the Potency result in assay [1], in [2], in assay [3], in assay [4], in [10] and in assay [11] was “inactive” throughout. In addition, the Potency result in assay [6], in [8] and in assay [9] was “inactive” throughout.

On to `CCCCCCCCCCCCCOP(=O)(O)O`, for which the Potency entry in [1], in [2], in assay [3], in assay [4], in [10] and in [8] was “inactive” in each case. Also, the Potency result in assay [9] is “inactive”. Besides, in assay [11], the Potency was 79.6 µM (active).

Consider `CCCCCCCCCCc1ccccc1`, for which the Potency result in assay [1], in assay [2], in [3], in assay [4], in assay [10] and in assay [11] was “inactive” throughout. Moreover, the Potency entry in assay [6] and in [9] was “inactive” in each case.

For `Clc1nc2ccccc2s1`, the Potency result in [1], in assay [2], in assay [3], in assay [4], in assay [10] and in assay [11] was “inactive” throughout. For the same molecule, the Potency result in assay [6], in assay [8] and in assay [9] was “inactive” throughout.

For the molecule `Cc1ccc(O)cn1`, the Potency result in assay [1], in assay [2], in [3], in assay [4], in assay [5] and in assay [11] was “inactive” each time. In addition, the Potency result in [6], in assay [7], in assay [8] and in assay [9] was “inactive” each time.

As for `CN1CN(C)CN(C)C1`, the Potency result in assay [1], in assay [2], in assay [3], in [4], in assay [10] and in assay [11] was “inactive” in each case. The Potency result in assay [6], in assay [7], in assay [8] and in assay [9] was “inactive” each time.

Take `NCCCC(O)(P(=O)(O)O)P(=O)(O)O`: the Potency result in assay [1], in assay [2], in [3] and in [4] was “inactive” throughout. For the same molecule, the max activation in [12] was -1.25%.

With `CN1[C@@H]2CC[C@H]1CC(OC(=O)C(CO)c1ccccc1)C2` (stereo not given in full), the Potency entry in [1], in assay [2], in [3] and in assay [4] was “inactive” each time. Moreover, in assay [12], the max activation is -0.936%.

On to `O=C(NO)c1ccccc1`, for which the Potency entry in assay [1], in assay [3], in [4], in [8] and in assay [9] was “inactive” in each case. The Potency is 65.3 µM (active) in assay [2], 29.2 µM (active) in [5] and 60.2 µM (active) in [10].

For the molecule `CCc1cccc(CC)c1N(COC)C(=O)CS(=O)(=O)O`, the Potency result in [1], in assay [2], in assay [3], in [4], in [10] and in assay [11] was “inactive” each time. Moreover, the Potency result in assay [7], in [8] and in assay [9] was “inactive” throughout.

With `C=CC(=C)CC/C=C(\C)CCC=C(C)C`, in assay [1], the caspase activation was 0.847% [at 19 µM]. In addition, the values for the activity change, negative = cytotoxicity in assay [2] and in assay [4] were -0.798% [at 19 µM] and -2.86% [at 19 µM], respectively. The caspase-3/7 activation in assay [3] is 0.541% [at 19 µM]. The activity change, negative = inhibition was -7.39% [at 23.6 µM] in [10] and -2.72% [at 15.8 µM] in assay [8]. Besides, the figures for the Potency in assay [7] and in assay [9] were 15.1 µM (active) and 16.9 µM (active), respectively.

Consider `C/C=C/C(=O)C1=C(C)CCCC1(C)C`, for which the Potency entry in assay [1], in assay [2], in assay [3], in [4], in assay [10] and in [6] was “inactive” each time. Also, the Potency result in assay [7] and in [8] was “inactive” each time. Besides, the Potency in [11] was 79.6 µM (active).

For `O=C(O)c1cccc(Cl)n1`, the Potency entry in assay [1], in [2], in [3], in assay [4], in assay [5] and in [11] was “inactive” in each case. In addition, the Potency entry in [6], in assay [7], in [8] and in assay [9] was “inactive” each time.

On to `Cn1cccc1`, for which the Potency entry in assay [1], in [2], in [3], in assay [4], in [5] and in [11] was “inactive” throughout. The Potency entry in [6], in assay [7], in assay [8] and in [9] was “inactive” throughout.

For the molecule `O=C(c1ccccc1)c1cc(Cl)ccc1O`, the Potency result in [1], in assay [2], in assay [3], in [4] and in [9] was “inactive” each time. Besides, the Potency is 37.9 µM (active) in assay [10], 1.9 µM (active) in [11], 33.8 µM (active) in [6] and 12 µM (active) in assay [7].

On to `CC1(C)C(=O)N(Br)C(=O)N1Br`, for which the Potency entry in assay [1], in [2], in assay [3], in assay [4], in [5] and in assay [11] was “inactive” in each case. Also, the Potency result in assay [7], in assay [8] and in assay [9] was “inactive” throughout.
